Data as given in PubChem BioAssay AID1578 (Sanford-Burnham Center for Chemical Genomics, 2009).
The whole screen tested about 290,000 compounds, of which about 3,000 (1%) were called active. This excerpt belongs to a sample that is enriched for actives. A number with no mark means an inactive call. Cut-off read from the data, not from the text of the source: active = inhibition mostly above about 36% (no sharp cut-off); inactive = mostly below about 34%.

Assay: inhibition of NOD1-driven NF-kB reporter – cell-based, luminescence, uHTS, primary screen (AID 1578);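 note: HEK-293T reporter cells stimulated with the NOD1 agonist gamma-tri-DAP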
Conditions: NOD1-driven NF-kB luciferase reporter cells, at 4 µM, hits give high values
With CCN(CC)S(=O)(=O)c1ccc2c(c1)[nH]c(=S)n2CC the inhibition was -41.3%.
In the case of CCCCC(c1nnnn1CC1CCCO1)N1CCN(c2ccccc2)CC1 (configuration not stated), the inhibition is reported as -34.5%.
Work on CC1CCc2sc3ncnc(N4CCN(C)CC4)c3c2C1 (configuration not stated) yielded an inhibition of 13.5%.
CCOc1ccc(C(=O)NCC(=O)OCC(=O)N2C(C)CCCC2C)cc1 (configuration not stated) showed an inhibition of -9.2%.
COCCCNC(=O)c1ccc2c(c1)OCO2 gave an inhibition of -16.8%.
Cc1ccc(CNC(=O)C2CC3Cn4c(nc5cc(C)c(C)cc54)C3N2C)o1 (configuration not stated) gave an inhibition of -2.6%.
With COC(=O)C1(CCSC)NC(c2ccco2)C2C(=O)N(C)C(=O)C21 (configuration not stated) the inhibition was -7.2%.
In the case of O=C(Nc1ccc(Br)cc1)c1cc(-c2ccc3c(c2)OCO3)on1, the inhibition is reported as -33.8%.
Work on CC(C)N(CCCNC(=O)c1ccc(CS(=O)(=O)c2c(Cl)cccc2Cl)o1)Cc1ccccc1 yielded an inhibition of -4.4%.
For COc1cc2c(cc1OC)C(c1ccc(-c3ccc(Cl)cc3Cl)o1)=NCC2, the inhibition was 58.8%.
CCc1cccc2c(C(=O)COC(=O)c3ccccc3)c[nH]c12 gave an inhibition of -19.8%.
With COc1ccc(NC(=O)Nc2cccc3ccccc23)c(OC)c1 the inhibition was 19.9%.
Work on Cc1cc(=O)oc2c(C)c(OCC(=O)N3CCC(C(=O)O)CC3)ccc12 yielded an inhibition of -25.2%.
O=C(Nc1nc2ccc(S(=O)(=O)N3CCCC3)cc2s1)c1ccccn1 gave an inhibition of -16.1%.
COc1ccccc1C1CCN(Cc2ccc(C)cc2)CC1 showed an inhibition of 4.9%.
Compound CCOC(=O)c1ccc(NC(=S)N2CCN(CCNC3=CC(=O)CC(C)(C)C3)CC2)cc1 has an inhibition of -30.1%.
With O=C(NNC1=C(C(=O)C(F)(F)F)CCC1)c1cccc(Cl)c1 the inhibition was 83% (active).
In the case of Oc1[nH]c2ccc(Br)cc2c1N=NC(=S)N1CCOCC1, the inhibition is reported as 99% (active).
In the case of COC(=O)C(Cc1c[nH]c2ccccc12)NC(=O)c1cccs1 (configuration not stated), the inhibition is reported as -7.6%.
For CN1CCN(/N=C/c2ccc(N(C)c3ccccc3)cc2)CC1, the inhibition was -6.9%.
Compound O=C1CN(/N=C/c2ccc([N+](=O)[O-])o2)C(=O)N1 has an inhibition of -4.5%.
In the case of CNC(=S)N/N=C/c1cc(C)ccc1C, the inhibition is reported as -38.3%.
With CCOc1cc(C(=O)Nc2ccc3c(c2)OCO3)ccc1OC(F)F the inhibition was -17.4%.
With CCOc1ccccc1NC(=O)c1cc(C(=O)c2cc(Br)ccc2O)coc1=N the inhibition was 56.4% (active).
In the case of C/C(=C/Cc1c(O)cc2oc(C)cc(=O)c2c1O)COC1OC(CO)C(O)C(O)C1O (configuration not stated), the inhibition is reported as -47.3%.
For O=C(CSc1ncnc2c1oc1ccccc12)NCc1ccco1, the inhibition was 72.8% (active).
With Cc1ccc(C(=O)c2no[n+]([O-])c2C(=O)c2ccc(C)cc2)cc1 the inhibition was 18%.
